Shown is part of a subset that was picked to be rich in hits.
Artemis inh = inhibitors of human Artemis endonuclease activity; inhibition, % at 10 µM; 0.78% of 30,000 active; recombinant Artemis, quenched FAM hairpin cleavage fluorescence; Q96SD1;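 active = at 10 µM dose, at least 30% inhibition, measured as corrected fluorescence normalized to stimulator and neutral control wells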
Target sequence (Q96SD1 whole entry, looked up): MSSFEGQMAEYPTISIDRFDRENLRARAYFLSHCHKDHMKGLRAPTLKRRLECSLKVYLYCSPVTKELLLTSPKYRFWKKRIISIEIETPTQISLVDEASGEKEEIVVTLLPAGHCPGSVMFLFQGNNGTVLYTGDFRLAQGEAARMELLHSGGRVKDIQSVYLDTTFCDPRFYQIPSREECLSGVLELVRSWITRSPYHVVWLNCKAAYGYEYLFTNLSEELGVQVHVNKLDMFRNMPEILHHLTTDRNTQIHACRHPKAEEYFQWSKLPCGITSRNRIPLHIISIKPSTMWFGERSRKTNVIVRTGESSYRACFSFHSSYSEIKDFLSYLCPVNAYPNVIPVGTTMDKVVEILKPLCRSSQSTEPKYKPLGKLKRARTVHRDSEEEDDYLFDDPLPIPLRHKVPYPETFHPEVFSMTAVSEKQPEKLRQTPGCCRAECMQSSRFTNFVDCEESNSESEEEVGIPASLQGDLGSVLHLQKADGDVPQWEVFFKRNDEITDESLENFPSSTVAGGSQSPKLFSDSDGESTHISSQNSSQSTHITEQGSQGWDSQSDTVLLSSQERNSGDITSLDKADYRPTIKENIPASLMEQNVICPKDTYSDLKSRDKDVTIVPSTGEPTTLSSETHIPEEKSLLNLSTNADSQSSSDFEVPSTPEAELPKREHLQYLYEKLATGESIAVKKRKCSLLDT
* = called active by the depositor.

SMILES | Artemis inh
COc1ccc2[nH]c3c(NCCN(C(C)C)C(C)C)ncnc3c2c1 | -9
CC(C)C(C)(C#N)NC(=O)CSc1nnc(-c2ccccc2)o1 (stereo not given) | -3
COc1cccc(/C=N/n2c(C)nc3ccccc3c2=O)c1O | -2
Cc1ccc2c(c1)c(=O)c1c3n2CCN(C(=O)CCl)C3CC1 (stereo not given) | 34*
COc1ccc(NC(=O)CSc2nc3c(cc2C#N)CN(C)CC3)cc1 | 37*
COc1ccc([N+](=O)[O-])cc1NC(=S)NC(NC(=O)C(c1ccccc1)c1ccccc1)C(Cl)(Cl)Cl (stereo not given) | 5
Cc1ccccc1OCC(=O)N/N=C/c1cccn1C | -7
COCc1c(C(=O)N2CCN(c3ccc(C(F)(F)F)cn3)CC2)oc2ccccc12 | 1
O=C1c2ccccc2C(=O)N1OCc1cccc(Cl)c1 | 55*
O=C(c1ccc(O)cc1)c1ccc(Cl)cc1 | 8
COc1ccc(Br)cc1C(=O)Nc1cc(C)cc(C)c1 | 5
Cc1cc(C)cc(CC(Cc2nc3ccccc3[nH]2)c2nc3ccccc3[nH]2)c1 (stereo not given) | 11
O=C(Cn1cnc2c(cnn2-c2ccc(F)cc2)c1=O)NCC1CCCO1 (stereo not given) | 33*
COc1cc(Nc2nnc(C)s2)c(Cl)cc1Cl | -3
O=C(NNC(=O)C(c1ccccc1)c1ccccc1)c1cccs1 | 3
CCCCCCn1cnc2c(c1=O)c1nc3ccccc3nc1n2/N=C/c1ccco1 | 32*
CC(=O)N1CCN(CCN=CC2=C(O)CC(c3cccs3)CC2=O)CC1 (stereo not given) | 0
N=c1c2c(-c3ccccc3)c(-c3ccccc3)n(Cc3ccco3)c2ncn1Cc1ccccc1 | 9
CC1CC(C)CN(Cc2nc(N)nc(Nc3ccc4ccccc4c3)n2)C1 (stereo not given) | 16
CSc1nc(Oc2ccc3ccccc3c2)c2ccccc2n1 | 1
CCSC1=N/C(=C\c2ccc3c(c2)OCO3)C(=O)S1 | 5
COc1ccc(C(=O)Nc2ccc(N3CCCC3)cc2)cc1 | 62*
COc1ccc(NC(=S)Nc2ccc(OCc3ccccc3)cc2)cc1OC | -3
CCOC(=O)c1cncc(C(=O)O)c1 | -10
COc1ccc(Oc2ccccc2C=O)cc1 | -3
SMILES | Artemis inh
COc1ccccc1N1CCN(c2nc(N)c(C#N)c(CC#N)c2C#N)CC1 | -3
CCCn1c2ccccc2c2nnc(SC(CC)C(=O)Nc3cc(C)on3)nc21 (stereo not given) | 1
Cc1[nH][nH]c(=O)c1C(c1c(C)[nH][nH]c1=O)c1cn(Cc2cccc3ccccc23)c2ccccc12 | 47*
Cc1cccc(C(=O)N2CCN(c3ccc([N+](=O)[O-])c(NCc4ccco4)c3)CC2)c1 | 28
O=C(O)c1cc(-c2ccccc2Cl)n[nH]1 | -9
O=C1C(N2CCOCC2)=C(n2nnc3ccccc32)C(=O)c2ccccc21 | 36*
Cc1ccc(-c2nc3ccccc3c(C(=O)NCc3cccs3)c2C)cc1 | 11
FC(F)(F)c1nc2ccccc2nc1N/N=C/c1c(Cl)cccc1Cl | 5
O=C(OCCN1C(=O)c2ccccc2C1=O)c1cccc(OC(F)F)c1 | 6
Cc1ccc(Cl)cc1NC(=O)N[C@@H](C)C(=O)O | 3
O=C(Nc1ccc2nc(-c3ccco3)c(-c3ccco3)nc2c1)NC1CC1 | 50*
CC(C)C(NC(=O)C1CCCCC1)C(=O)NC1=NCCS1 (stereo not given) | 2
CSc1cccc(NC(=O)CN(C)S(=O)(=O)c2ccc(C)cc2)c1 | -2
Cc1noc(C)c1CSc1nc2ccccc2c(=O)n1-c1ccccc1 | 0
CC(C)CCn1c(N2CCN(c3cccc(Cl)c3)CC2)nc2c1c(=O)[nH]c(=O)n2C | 27
O=C(CCC(=O)c1ccc(F)cc1)Nc1cc(Cl)cc(Cl)c1 | 30
CN(CC(=O)N1CC=C(c2ccccc2)CC1)S(=O)(=O)c1cnc[nH]1 | 1
c1ccc(-c2nc(N3CCCCCC3)c3ccccc3n2)nc1 | 78*
O=C(Nc1ccc(N2CCCCC2)cc1)c1ccc(F)cc1 | 10
CCC(=O)N1CCN(c2ccc(NC(=S)NC(=O)c3cccc([N+](=O)[O-])c3)cc2)CC1 | -3
COc1ccc(CCN(C(=O)c2cccc(F)c2)C2CC(=O)N(c3ccc(OC)cc3)C2=O)cc1 (stereo not given) | -1
Cc1ccc(-c2n[nH]c(=S)n2/N=C/C=C\c2ccccc2[N+](=O)[O-])cc1 | 27
Cc1ccc(/C=N/NC(=O)CC2N=C(Cc3ccccc3)NNC2=O)cc1 (stereo not given) | 4
O=C(NNC(=O)c1cc(O)c(O)c(O)c1)NC1CCCCC1 | 31*
Cc1ccc(-c2cc(C(=O)NCc3ccco3)c3ccccc3n2)o1 | 11
SMILES | Artemis inh
O=C(Nc1cccnc1)c1cnn2c(C(F)F)cc(C3CC3)nc12 | -4
CCN1C(=O)C(CC(=O)Nc2ccc(Br)cc2)N(CCCc2ccccc2)C1=S (stereo not given) | 9
Nc1nc(CSCCO)nc(Nc2ccccc2)n1 | -3
CCC(C)n1c(NC(=O)c2ccccc2)c(C#N)c2nc3ccccc3nc21 (stereo not given) | 39*
C/C(CC(=O)Nc1ccc(N(C)C)cc1)=N\NC(=O)c1ccccn1 | 33*
Cc1ncc([N+](=O)[O-])n1CCOC(=O)c1ccc(Cl)cc1Cl | 3
COc1ccccc1N1CCN(c2nnc(-c3ccc(F)cc3)c3ccccc23)CC1 | 3
CCN1CCN(C(=O)c2ccc(NS(=O)(=O)c3ccccc3)cc2)CC1 | -8
COc1ccc(/C=C2\N=C(SC)SC2=O)cc1OC | -2
CCOc1cc(-c2ccc(N)c(OCC)c2)ccc1N | 5
O=C(Nc1cccnc1)C1(F)C(F)(F)C(F)(F)C(F)(F)C(F)(F)C1(F)F | -2
COC(=O)c1cc(Br)c(=O)n(-c2cccc(F)c2)c1 | -6
CCn1cc(C(=O)NC(=S)Nc2cccc(O)c2)cn1 | -3
COC(=O)c1ccc(C2/C(=C(/O)c3ccc(OC(C)C)cc3)C(=O)C(=O)N2c2cc(C)on2)cc1 (stereo not given) | 32*
CCOC(=O)c1cnc2ccc(C)cc2c1Sc1ccccc1C(=O)OC | 8
c1ccc(-c2cc3n(c2)CCc2ccccc2-3)cc1 | -5
O=c1oc2c3c4c(cc2c2c1CCC2)OCCN4CCC3 | 18
Cn1c(=O)[nH]c(=O)c2[nH]c(N(Cc3ccccc3)Cc3ccccc3)nc21 | 13
O=C(Nc1nc2ccccc2s1)C1CC(=O)N(c2ccc(Cl)cc2)C1 (stereo not given) | 5
CCO/C(C)=N/n1c2nc3ccccc3nc2c2c(=O)n(C3CCCC3)c(C)nc21 | 3
CCCOc1ccc(N)cc1N | 31*
CCOC(=O)c1ccc(NC(=O)CNS(=O)(=O)c2ccccc2)cc1 | 0
COc1ccccc1C(=O)Nc1ccc(N2CCN(Cc3ccccc3)CC2)cc1 | 3
COC(=O)c1ccc(NC(=O)C2CC2)o1 | -15
CCCCCCn1cnc2c(c1=O)c1nc3ccccc3nc1n2Cc1cccs1 | 0
Cc1nnc(-c2ccccc2)c(=O)n1/N=C/c1c(O)ccc2ccccc12 | 47*
CCOC(=O)c1c(C)nc2sc3c(c2c1-c1ccc(OC)cc1)NC(c1ccc(OC)cc1)NC3=O (stereo not given) | 5
CN(C)S(=O)(=O)c1cccc(NC(=O)COC(=O)CCc2nc3ccccc3s2)c1 | 5
O=C(NCCCn1ccnc1)C(Cc1ccc([N+](=O)[O-])cc1)N1C(=O)c2ccccc2C1=O (stereo not given) | 2
O=S(=O)(NCc1cn2ccsc2n1)c1ccc2c(c1)OCCO2 | 0

From PubChem
